# The campaign covered roughly 310,000 compounds. About 14,000 (4.5%) showed an effect of 50% or more. The effect is printed as a negative number. The entries come from a sample that favours strong results as a whole.
# Target: human ether-à-go-go-related gene (hERG) potassium channel (human, UniProt Q12809)
# Test: primary screen, population patch clamp on CHO cells stably expressing hERG; higher = less effect of the substance
# 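Note: peak tail current of the secondary pulse compared with the same well before compound.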
# Sequence of human ether-à-go-go-related gene (hERG) potassium channel (Q12809 whole entry, looked up): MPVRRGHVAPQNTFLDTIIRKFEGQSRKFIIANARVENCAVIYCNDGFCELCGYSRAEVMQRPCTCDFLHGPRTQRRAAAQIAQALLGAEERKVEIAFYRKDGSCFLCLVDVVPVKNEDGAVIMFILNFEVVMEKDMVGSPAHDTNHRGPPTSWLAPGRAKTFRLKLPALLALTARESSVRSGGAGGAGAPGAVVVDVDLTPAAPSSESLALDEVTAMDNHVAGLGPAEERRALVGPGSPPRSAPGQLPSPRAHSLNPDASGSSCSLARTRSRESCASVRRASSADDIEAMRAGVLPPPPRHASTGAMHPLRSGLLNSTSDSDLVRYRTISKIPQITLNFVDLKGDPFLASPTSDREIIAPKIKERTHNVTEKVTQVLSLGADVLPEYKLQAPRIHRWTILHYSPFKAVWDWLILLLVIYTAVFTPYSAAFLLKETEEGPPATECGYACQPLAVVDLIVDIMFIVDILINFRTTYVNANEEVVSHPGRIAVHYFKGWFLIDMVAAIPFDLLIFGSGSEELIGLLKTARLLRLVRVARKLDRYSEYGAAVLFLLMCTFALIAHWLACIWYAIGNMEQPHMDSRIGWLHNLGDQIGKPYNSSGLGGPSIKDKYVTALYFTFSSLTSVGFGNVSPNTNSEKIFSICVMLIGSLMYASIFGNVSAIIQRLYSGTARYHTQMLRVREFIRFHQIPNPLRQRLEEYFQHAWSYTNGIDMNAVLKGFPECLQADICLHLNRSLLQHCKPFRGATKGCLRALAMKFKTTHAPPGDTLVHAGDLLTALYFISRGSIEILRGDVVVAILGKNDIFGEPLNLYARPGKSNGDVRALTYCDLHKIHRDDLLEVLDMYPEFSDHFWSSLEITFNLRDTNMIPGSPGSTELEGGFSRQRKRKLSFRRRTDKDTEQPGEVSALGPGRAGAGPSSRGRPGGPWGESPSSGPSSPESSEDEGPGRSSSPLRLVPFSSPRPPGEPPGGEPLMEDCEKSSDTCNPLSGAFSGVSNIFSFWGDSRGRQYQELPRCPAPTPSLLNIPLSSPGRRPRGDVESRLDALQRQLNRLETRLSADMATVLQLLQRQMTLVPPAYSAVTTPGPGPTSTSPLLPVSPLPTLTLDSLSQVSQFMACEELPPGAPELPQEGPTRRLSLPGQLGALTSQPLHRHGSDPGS
row,Compound,"hERG current change (%, negative = inhibition) at 10uM [%]"
1,COc1ccc(S(=O)(=O)N2CCOCC2)cc1NC(=O)CSc1nnc2ccccn12,5.54
2,O=C(Oc1ccc(Br)cc1)c1cccnc1,4.3
3,CCOC(=O)c1c(C)oc2cc(Br)c(O)c(Br)c12,8.34
4,Cc1nn(-c2ccccc2)c2c1C(c1ccc(F)cc1F)C(C#N)=C(N)O2 (centres unmarked),-9.42
5,CCOC(=O)[C@H]1[C@H]2COc3ccc(Cl)cc3[C@@H]2N2C(=O)c3cc(Cl)ccc3NC(=O)[C@@]12C,3.59
6,COc1ccc(C(=O)N2CCN(c3ncccn3)CC2)cc1[N+](=O)[O-],-2.35
7,COc1ccc(CN(C)C(C)C(=O)Nc2ccc(S(=O)(=O)N3CCCCC3)cc2)cc1F (centres unmarked),-19.7
8,COc1ccc(/C=C/C=C2\NC(=S)NC2=O)cc1,22.1
9,CCOC(=O)c1ccccc1NC(=O)c1c(F)c(F)c(F)c(F)c1F,10.2
10,CN(C(=O)c1cccc(S(=O)(=O)N2CCCCC2)c1)C1CCS(=O)(=O)C1 (centres unmarked),2.39
11,COc1cc(C(=O)N2CCN(c3ccccc3OC)CC2)c([N+](=O)[O-])cc1OC,18.5
12,CCOC(=O)N1CCN(c2cc(C)nc3nc(C)nn23)CC1,-32.9
13,COc1ccc(OCC(O)CNC(=O)c2ccccc2)cc1 (centres unmarked),9.92
14,CN(C)C1(CNC(=O)c2ccc(Cl)c(S(=O)(=O)NCc3ccco3)c2)CCCCC1,-37.3
15,CCCC1(c2ccccc2)NC(=O)N(CC(=O)N(C)Cc2c(F)cccc2Cl)C1=O (centres unmarked),-2.69
16,CCn1c(=O)[nH]c(=O)c2c(N)c(C(=O)c3ccccc3OC)sc21,-15.2
17,CC1(C)Cc2c(C#N)c(N3CCN(C(=O)c4ccco4)CC3)nc(-c3ccco3)c2CS1,-21.6
18,O=C(NCc1ccccc1)c1ccc(C2SCC(=O)N2Cc2ccccc2)cc1 (centres unmarked),-12.6
19,COc1ccc(C(=O)CCC(=O)N2CCN(c3ccc([N+](=O)[O-])cc3)CC2)cc1,-63.8
20,Cl.NCCCNc1ccc([N+](=O)[O-])cc1C(F)(F)F,-15
21,O=C(Nc1ccc(F)cc1F)c1cncc(Br)c1,-3.88

row,Compound,"hERG current change (%, negative = inhibition) at 10uM [%]"
1,O=C(Cc1ccc(Cl)cc1)Nc1ccc(SC(F)F)cc1,-1.83
2,CC1CCN(CCCNC(=O)c2cc3c(s2)-c2ccccc2OC3)CC1,-74.6
3,CCN(CC(=O)NCc1ccc(F)cc1)C(=O)COc1ccc2ccccc2c1,-70.5
4,CN1C2CCC1CC(OC(=O)c1ccc([N+](=O)[O-])cc1)C2 (centres unmarked),-67.9
5,O=C(c1cc([N+](=O)[O-])ccc1N1CCN(S(=O)(=O)c2ccc(Cl)c(Cl)c2)CC1)N1CCOCC1,-52.4
6,COc1ccccc1CNC(=O)c1cc(-c2ccccc2)nn1CC1CC(c2cccnc2)=NO1 (centres unmarked),-71.2
7,CC(C)(C)CC(=O)NCCc1csc(-c2ccccc2)n1,-7.63
8,O=C(CN1C(=O)NC(Cc2c[nH]c3ccccc23)C1=O)Nc1ccc(F)c(F)c1F (centres unmarked),-5.36
9,NC(=O)CSc1nc2ccccc2c(=O)n1CCc1ccccc1,8.93
10,CCOc1ccc(N2CC(C(=O)NCc3ccccc3)CC2=O)cc1 (centres unmarked),-12.3
11,O=S(=O)(c1ccc2c(c1)OCCO2)N1CCC(n2nnc3cc(F)ccc32)CC1,-38.7
12,Cc1cccn2c(=O)c3cc(C(=O)NC(C)c4ccccc4)c(=N)n(CCCn4ccnc4)c3nc12 (centres unmarked),-68.1
13,CC1(OC(=O)C2CCCC2)C(=O)C=C2C=C(c3ccsc3)N(C3CCCC3)C=C2C1=O (centres unmarked),-64.7
14,CCc1ccc(CNC(=O)C2Cc3cc(S(=O)(=O)N4CCCC4)ccc3N2C(C)=O)cc1 (centres unmarked),-25.9
15,Cc1ccccc1NC(=O)C(Cc1ccccc1)n1cccc1 (centres unmarked),-0.159
16,COc1ccc(C(=O)CCC(=O)NCCc2c[nH]c3ccccc23)cc1OC,21.2
17,COc1cc(CCC(=O)N2CCN(c3ncccn3)CC2)cc(OC)c1OC,11.8
18,COc1ccc(C(=O)NC2CCN(C(=S)Nc3ccccc3)CC2)cc1,12.7
19,O=C(NCc1ccccc1)C1=C[C@H](c2csc3ccccc23)C[C@H](OCCCCO)O1,-12.5
20,Cl.OC(COc1ccc(Cl)cc1)CN1C2=NCCCN2c2ccccc21 (centres unmarked),-76.3
21,CN1CCN(S(=O)(=O)c2ccc(NC(=O)c3cccs3)cc2)CC1,-11.3

row,Compound,"hERG current change (%, negative = inhibition) at 10uM [%]"
1,Cc1cc(C)n(C(C)CC(=O)Nc2ccc3c(c2)OCO3)n1 (centres unmarked),10.2
2,Cc1ccccc1NC(=O)NNC(=O)OC(C)(C)C,-6.37
3,CCCCOCCCNC(=O)c1c(-c2ccccc2)noc1C,3.4
4,O=C(CCS(=O)(=O)c1ccc(Br)cc1)NCc1cccs1,-11.5
5,O=C(NCc1ccccc1F)c1cccc(S(=O)(=O)N2CCCCCC2)c1,7.87
6,Nc1cc(Nc2ccccc2)c2nonc2c1[N+](=O)[O-],16.3
7,Cc1nnc(NC(=O)C2=COCCO2)s1,7.13
8,CC1CCN(Cc2cc(=O)oc3cc(O)c(Cl)cc23)CC1,9.11
9,N#Cc1ccccc1Sc1ccccc1C(=O)Nc1ccccc1,0.339
10,Brc1ccc(CN2CCN(Cc3c[nH]c4ccccc34)CC2)cc1.O=C(O)C(=O)O,-63.8
11,Cc1ccc(/C=N/Nc2ccc3ccccc3n2)o1,-47.4
12,CN(C)S(=O)(=O)N1CCN(c2cc(Cl)ccc2Cl)CC1,-8.38
13,O=C(CN1CCN(C(=O)c2ccco2)CC1)Nc1ccc(F)cc1F,-49.6
14,CCOC(=O)Cc1csc(NC(=O)CN(C)S(=O)(=O)c2ccc3c(c2)CCC(=O)N3)n1,-15.9
15,Cc1ccc(-c2nc(N)sc2CC(=O)OCC(=O)N2C(C)CCCC2C)cc1 (centres unmarked),-7.22
16,Cn1cc(CN2CCC(n3nccc3NC(=O)CCc3ccccc3)CC2)cn1,16
17,CCN(CC)CCOc1nc(C)nc2c1oc1ccccc12.Cl,-64.6
18,COc1ccccc1NC(=O)C1CCCN(c2ncnc3c2nc2n3CCCCC2)C1 (centres unmarked),-45.5
19,Cc1nc2cc(-c3cccc(F)c3)nn2c(C)c1CCC(=O)N1CCC2(CC1)OCCO2,-37.5
20,COc1ccc(NC(=O)Cn2c(=O)oc3cc(S(=O)(=O)N4CCCC4)ccc32)c(OC)c1,7.38
21,O=[N+]([O-])c1cccnc1S(=O)(=O)c1ccccc1,15.9

row,Compound,"hERG current change (%, negative = inhibition) at 10uM [%]"
1,CCN1CCN(c2c(Cl)cccc2NC(=O)c2cc3ccccc3o2)CC1,-23.4
2,CC(C)CC(C(=O)NC(=O)NCc1ccccc1)N1C(=O)c2ccccc2C1=O (centres unmarked),8.22
3,CCOc1cc(C)c(C(C)C)cc1S(=O)(=O)n1ccc(C)n1,-29.4
4,Cc1ccc(-c2nn(Cc3ccccc3)cc2C=O)cc1C,-13.9
5,CSc1ncccc1C(=O)Nc1ccc(S(=O)(=O)NC2=NCCCCC2)cc1,7.85
6,CCN1CCN(c2ccc(S(=O)(=O)N3CCCCC3)cc2NC(=O)c2sccc2C)CC1,-71.4
7,c1ccc(Sc2ncccn2)nc1,12.2
8,CC1(C)Cc2c(cnn2-c2ccccc2)C(NC(=O)CCN2CCCC2=O)C1 (centres unmarked),6.21
9,O=S(=O)(Cc1ccccc1)Nc1ccc(S(=O)(=O)N2CCCC2)cc1,5.25
10,Cc1ccc(N2CN(CCC3=CCCCC3)CNC2=S)cc1,18
11,FC(F)(F)c1cccc(N2Cc3ccccc3C2)c1,6.28
12,CC[n+]1c(/C=C/C=C/c2ccc(N(C)C)cc2)sc2ccccc21.[O-][Cl+3]([O-])([O-])[O-],-73.4
13,COc1ccc(NC(=O)CSc2nc3ccccc3c(=O)n2C)cc1,4.53
14,CC1(C)Cc2c(c(N3CCOCC3)nc3sc4c(NN)ncnc4c23)CS1,-5.43
15,Cn1c(SCc2nc(-c3ccc(Cl)cc3)no2)nnc1-c1ccccc1,-22.5
16,Cc1ccc(CC(=O)N2CCN(C)CC2)cc1,18.1
17,Cc1cc(C(F)F)n2nc(C(=O)Nc3sc4c(c3C(N)=O)CCC4)nc2n1,-60.9
18,Cc1cc(C)c(NC(=S)N(CCCN2CCN(C)CC2)Cc2cccs2)c(C)c1,-43.9
19,CC1CCN(CC(O)COc2ccc(F)cc2)CC1 (centres unmarked),-37.7
20,Cc1cc(C(=O)NCCC(c2ccccc2)c2ccccc2)c(C)o1,-17.5

# Reference: PMC4336329 (PLoS ONE, 2015)
